Among the data in PubChem BioAssay (NCATS) are Potency and outcome values, retold here.

Records with an inconclusive call do not appear. Entries that show only a call come without a potency. Active and inactive are the calls of the source. Calls come from the whole dose curve; as a rule, active = well fitted inhibition curve with a large enough effect; inconclusive = small, poorly fitted or top-dose-only effect; inactive = no such curve, though single readings can be large or run the other way.

The first test in a line: qHTS assay for measurement of the activity of small molecule inhibitors on Zika virus induced Caspase-3 activity in human iPSC derived neural progenitor cells (hNPCs) (AID 1224857). Note: nearly all actives have a fitted effect of over 65% in size. The settings on record: hNPCs ZIKV-induced caspase-3/7, Caspase-Glo luminescence, 6 h; series mostly up to 45.7 µM. In short, it runs like this:
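Quantitative HTS format: human iPSC neural progenitors, 1 h compound pretreatment, ZIKV 2 FFU/cell for 6 h at 37 C. Percent inhibition derived from luminescent caspase-3/7 signal between uninfected and infected controls.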
(In general: Quantitative high-throughput screening tests each substance at several concentrations.)
`O=C(O)c1ccc2[nH]cc(CCCCN3CC=C(c4ccccc4)CC3)c2c1`: the Potency entry was “inactive”.

As to `CC[N+]1(C)CCCC(OC(=O)C(O)(c2ccccc2)c2ccccc2)C1` (configuration not stated), the Potency entry was “inactive”.

Consider `CC(=O)Nc1cc([As](=O)(O)O)ccc1O`, for which the Potency result is “inactive”.

On to `CCCN1CCC[C@@H]2Cc3[nH]ncc3C[C@H]21`, for which the Potency result is “inactive”.

As for `N[C@@H](Cc1ccc(Oc2cc(I)c(O)c(I)c2)c(I)c1)C(=O)O`, the Potency result was “inactive”.

In the case of `CC(C)(N)Cc1ccc(Cl)cc1`, the Potency entry was “inactive”.

As for `NP(N)(=O)NC(=O)c1ccc(F)cc1`, the Potency result was “inactive”.

Consider `CC(C)NCC(O)c1ccccc1Cl` (configuration not stated), for which the Potency result was “inactive”.

Consider `Cc1ncc(CNC(=O)N(CCCl)N=O)c(N)n1`, for which the Potency result was “inactive”.

For `CN1C(=S)CN=C(c2ccccc2)c2cc(Cl)ccc21`, the Potency result is “inactive”.

Take `CCOP(=S)(OCC)Oc1cc(C)nc(C(C)C)n1`: the Potency result was “inactive”.

Take `c1ccc(C2CC2)c(OCC2=NCCN2)c1`: the Potency entry is “inactive”.

Turning to `COc1ccccc1N1CCNCC1`, the Potency result was “inactive”.

In the case of `O=c1oc2ccccc2c(O)c1C(CC(O)c1ccc(-c2ccc(Br)cc2)cc1)c1ccccc1` (configuration not stated), the Potency result is “inactive”.

On to `C=C1C[C@@H]2[C@H](CC[C@]3(C)C(=O)CC[C@@H]23)[C@@]2(C)C=CC(=O)C=C12`, for which the Potency entry was “inactive”.

For `CCCN1CCC[C@@H]2Cc3nc(N)ncc3C[C@H]21`, the Potency result was “inactive”.

`CCN(CC)CCN1C(=O)CN=C(c2ccccc2F)c2cc(Cl)ccc21`: the Potency result was “inactive”.

Turning to `O=C1NCN(c2ccccc2)C12CCN(CC1COc3ccccc3O1)CC2` (configuration not stated), the Potency entry is “inactive”.

As to `N#CC(C#N)=Cc1ccc(O)c(O)c1`, the Potency entry was “inactive”.

Take `Clc1ccc(CCC(Cn2ccnc2)Sc2c(Cl)cccc2Cl)cc1` (configuration not stated): the Potency entry is “inactive”.

In the case of `CC(CCc1ccccc1)NC(C)C(O)c1ccc(O)cc1` (configuration not stated), the Potency entry is “inactive”.

In the case of `NCCc1cc(O)c(O)cc1O`, the Potency entry is “inactive”.

Take `O=c1[nH]c2ccccc2n1C1CCN(CCCC(c2ccc(F)cc2)c2ccc(F)cc2)CC1`: the Potency result was “inactive”.

Regarding `CCC(COC(=O)c1cc(OC)c(OC)c(OC)c1)(c1ccccc1)N(C)C` (configuration not stated), the Potency entry is “inactive”.

Turning to `C=CCN1CC[C@]23c4c5ccc(O)c4O[C@H]2C(=O)CC[C@@]3(O)[C@H]1C5`, the Potency result is “inactive”.

As for `CCOC(=O)C1(c2ccccc2)CCN(CCC(C#N)(c2ccccc2)c2ccccc2)CC1`, the Potency entry was “inactive”.

For the compound `CC(C)(C)NCC(O)c1cc(Cl)c(N)c(Cl)c1` (configuration not stated), the Potency result is “inactive”.

Regarding `CN1C[C@H](CNC(=O)OCc2ccccc2)C[C@@H]2c3cccc4c3c(cn4C)C[C@H]21`, the Potency entry is “inactive”.

Regarding `c1ccc2c(c1)Nc1ccccc1S2`, the Potency result was “inactive”.

In the case of `C[C@H]1O[C@@H](O[C@H]2[C@@H](O)C[C@H](O[C@H]3[C@@H](O)C[C@H](O[C@H]4CC[C@@]5(C)[C@H](CC[C@@H]6[C@@H]5CC[C@]5(C)[C@@H](C7=CC(=O)OC7)CC[C@]65O)C4)O[C@@H]3C)O[C@@H]2C)C[C@H](O)[C@@H]1O`, the Potency result was “inactive”.

Take `CCN(CC)C(=O)N[C@@H]1C=C2c3cccc4[nH]cc(c34)C[C@@H]2N(C)C1`: the Potency result is “inactive”.

`Oc1cc(Cl)ccc1Oc1ccc(Cl)cc1Cl`: the Potency entry was “inactive”.

With `N[C@@H]1C[C@H]1c1ccccc1`, the Potency result is “inactive”.

With `C[C@]12CCC(=O)C(O)=C1CC[C@@H]1[C@@H]2CC[C@]2(C)C(=O)CC[C@@H]12`, the Potency entry is “inactive”.

For `NN=C(N)N`, the Potency result is “inactive”.

Regarding `Cc1ccc(S(=O)(=O)N[C@@H](CCCCN)C(=O)CCl)cc1`, the Potency entry is “inactive”.

The next test can be described thus: qHTS assay for measurement of the activity of small molecule inhibitors on Zika virus induced Caspase-3 activity in human astrocytoma cells (AID 1224859). Particulars: SNB-19 ZIKV-induced caspase-3/7, luminescence, 6 h; series mostly up to 45.7 µM. In short, it runs like this: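 Readout is luminescence from Caspase-Glo 3/7 added after a 6 h ZIKV infection (2 FFU/cell) of compound-pretreated (1 h) SNB-19 cells; data expressed as % inhibition versus uninfected and infected wells.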
Regarding `O=C(O)c1ccc2[nH]cc(CCCCN3CC=C(c4ccccc4)CC3)c2c1`, the compound was called inactive.

With `CC[N+]1(C)CCCC(OC(=O)C(O)(c2ccccc2)c2ccccc2)C1` (configuration not stated), the result was inactive.

In the case of `CC(=O)Nc1cc([As](=O)(O)O)ccc1O`, the call was inactive.

On to `CCCN1CCC[C@@H]2Cc3[nH]ncc3C[C@H]21`, for which the result was inactive.

For `N[C@@H](Cc1ccc(Oc2cc(I)c(O)c(I)c2)c(I)c1)C(=O)O`, the compound was called inactive.

For `CC(C)(N)Cc1ccc(Cl)cc1`, the call was inactive.

For the compound `NP(N)(=O)NC(=O)c1ccc(F)cc1`, the result was inactive.

`CC(C)NCC(O)c1ccccc1Cl` (configuration not stated): the outcome was inactive.

As for `Cc1ncc(CNC(=O)N(CCCl)N=O)c(N)n1`, the outcome was inactive.

`CN1C(=S)CN=C(c2ccccc2)c2cc(Cl)ccc21`: the outcome was inactive.

As for `CCOP(=S)(OCC)Oc1cc(C)nc(C(C)C)n1`, the outcome was inactive.

Consider `c1ccc(C2CC2)c(OCC2=NCCN2)c1`, for which the compound was called inactive.

Regarding `COc1ccccc1N1CCNCC1`, the result was inactive.

Consider `O=c1oc2ccccc2c(O)c1C(CC(O)c1ccc(-c2ccc(Br)cc2)cc1)c1ccccc1` (configuration not stated), for which the result was inactive.

Consider `C=C1C[C@@H]2[C@H](CC[C@]3(C)C(=O)CC[C@@H]23)[C@@]2(C)C=CC(=O)C=C12`, for which the result was inactive.

Consider `CCCN1CCC[C@@H]2Cc3nc(N)ncc3C[C@H]21`, for which the call was inactive.

`CCN(CC)CCN1C(=O)CN=C(c2ccccc2F)c2cc(Cl)ccc21`: the result was inactive.

As to `O=C1NCN(c2ccccc2)C12CCN(CC1COc3ccccc3O1)CC2` (configuration not stated), the outcome was inactive.

As to `N#CC(C#N)=Cc1ccc(O)c(O)c1`, the call was inactive.

Consider `Clc1ccc(CCC(Cn2ccnc2)Sc2c(Cl)cccc2Cl)cc1` (configuration not stated), for which the result was inactive.

`CC(CCc1ccccc1)NC(C)C(O)c1ccc(O)cc1` (configuration not stated): the call was inactive.

Consider `NCCc1cc(O)c(O)cc1O`, for which the outcome was inactive.

As to `O=c1[nH]c2ccccc2n1C1CCN(CCCC(c2ccc(F)cc2)c2ccc(F)cc2)CC1`, the compound was classed as inactive.

As for `CCC(COC(=O)c1cc(OC)c(OC)c(OC)c1)(c1ccccc1)N(C)C` (configuration not stated), the result was inactive.

As to `C=CCN1CC[C@]23c4c5ccc(O)c4O[C@H]2C(=O)CC[C@@]3(O)[C@H]1C5`, the compound was called inactive.

With `CCOC(=O)C1(c2ccccc2)CCN(CCC(C#N)(c2ccccc2)c2ccccc2)CC1`, the call was inactive.

Turning to `CC(C)(C)NCC(O)c1cc(Cl)c(N)c(Cl)c1` (configuration not stated), the outcome was inactive.

As for `CN1C[C@H](CNC(=O)OCc2ccccc2)C[C@@H]2c3cccc4c3c(cn4C)C[C@H]21`, the outcome was inactive.

`c1ccc2c(c1)Nc1ccccc1S2`: the compound was called inactive.

`C[C@H]1O[C@@H](O[C@H]2[C@@H](O)C[C@H](O[C@H]3[C@@H](O)C[C@H](O[C@H]4CC[C@@]5(C)[C@H](CC[C@@H]6[C@@H]5CC[C@]5(C)[C@@H](C7=CC(=O)OC7)CC[C@]65O)C4)O[C@@H]3C)O[C@@H]2C)C[C@H](O)[C@@H]1O`: the result was inactive.

As for `CCN(CC)C(=O)N[C@@H]1C=C2c3cccc4[nH]cc(c34)C[C@@H]2N(C)C1`, the result was inactive.

Regarding `Oc1cc(Cl)ccc1Oc1ccc(Cl)cc1Cl`, the result was inactive.

As to `N[C@@H]1C[C@H]1c1ccccc1`, the compound was classed as inactive.

Turning to `C[C@]12CCC(=O)C(O)=C1CC[C@@H]1[C@@H]2CC[C@]2(C)C(=O)CC[C@@H]12`, the outcome was inactive.

On to `NN=C(N)N`, for which the compound was called inactive.

In the case of `Cc1ccc(S(=O)(=O)N[C@@H](CCCCN)C(=O)CCl)cc1`, the outcome was inactive.
